The text below walks through data of PubChem BioAssay (NCATS).

The structures appear in SMILES notation. Several values for one entry are separate records, joined by “and”; a condition that tells them apart may be missing. Identical values can stand only once. Records with an inconclusive call do not appear. Activity calls are given as the source filed them. Unless noted, calls follow the shape of the full dose curve.

Assay [1] addresses Peroxisome proliferator-activated receptor delta (Homo sapiens) (UniProt Q03181). The assay can be described thus: qHTS assay for small molecule agonists of peroxisome proliferator-activated receptor delta signaling (AID 588534).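 Also: 0% = DMSO basal wells and 100% = positive control agonist at 10 µM.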 The procedure, abridged:
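Titration series tested in agonist mode on beta-lactamase reporter cells; 18 hrs at 37 C after a 5 hr pre-incubation. Readout: CCF4 fluorescence, 2 hrs RT. Hill equation gives EC50 and maximal response.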
On the technique in general: In qHTS, concentration-response curves come from the screen itself.

Assay [2] is described as follows: qHTS assay for small molecule antagonists of peroxisome proliferator-activated receptor delta signaling (AID 588535; active = well fitted inhibition curve with a large enough effect in the signal ratio, with a control signal flat, not every such curve was filed as active; the % refers to the signal ratio;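 as to max response: cells co-treated with a PPAR-delta agonist as stimulator during compound exposure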). Particulars: HEK293T PPARd-UAS-bla, beta-lactamase FRET ratio, 18 h; 460 nm channel. In a few lines:
(§1)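 Beta-lactamase reporter read-out (405 nm excitation, 460/530 nm emission) after CCF4 loading for 2 hrs at RT. HEK293T PPAR-delta-UAS-bla cells, 2% charcoal/dextran FBS, compounds for 18 hrs at 37 C. Hill fit gave IC50 and efficacy.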

Assay [3] deals with Peroxisome proliferator-activated receptor delta (Homo sapiens) (UniProt Q03181). The description is as above. In a few lines:
as §1

Assay [4] addresses Peroxisome proliferator-activated receptor gamma (Homo sapiens) (UniProt P37231). Put plainly: qHTS assay for small molecule agonists of peroxisome proliferator-activated receptor gamma signaling (AID 588536; active = well fitted curve in the direction sought with a large enough effect in the signal ratio, with a control signal flat, not every such curve was filed as active; the % refers to the signal ratio;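 also: 0% = DMSO basal wells and 100% = rosiglitazone at 2 µM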). The procedure, abridged:
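This is an agonist-mode beta-lactamase reporter assay in HEK293 PPAR-gamma-UAS-bla cells with 1% charcoal/dextran FBS. Compound titrations ran 16 h at 37 C before CCF4 detection. EC50 and efficacy are Hill fits scaled to 2 uM rosiglitazone (100%) and DMSO basal.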

Assay [5] shares this target. Put plainly: qHTS assay for small molecule antagonists of peroxisome proliferator-activated receptor gamma signaling (AID 588537; active = well fitted inhibition curve with a large enough effect in the signal ratio, with a control signal flat, not every such curve was filed as active; the % refers to the signal ratio;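 also: reporter cells co-stimulated with 50 nM rosiglitazone agonist during compound treatment; % of control where 0% means no effect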). The procedure, abridged:
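Read-out: CCF4 fluorescence (ex 405, em 460/530 nm) after 2 h at RT. Cells were HEK293 carrying a UAS-bla reporter and treated 16 h at 37 C with compound plus rosiglitazone (50 nM final). Normalized to rosiglitazone and DMSO.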

Assay [6] has as its target Vitamin D3 receptor (Homo sapiens) (UniProt P11473). Put plainly: qHTS assay for small molecule agonists of vitamin D receptor signaling (AID 588543).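 Also: 0% = DMSO basal and 100% = reference agonist control.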 In a few lines: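 VDR-UAS-bla HEK293T cells, 2000/well, 2% charcoal-stripped FBS; compound titration 16 h at 37 C; CCF4 beta-lactamase ratio read. Normalized to 50 nM 1-alpha,25-dihydroxyvitamin D3 (100%) and DMSO; Hill fit gives EC50, efficacy.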

In assay [7] the target is Thyroid hormone receptor beta (Homo sapiens) (UniProt P10828). The assay can be described thus: qHTS assay for small molecule antagonists of thyroid hormone receptor beta signaling (AID 588547; active = well fitted inhibition curve with a large enough effect in the signal ratio, with a control signal flat, not every such curve was filed as active; the % refers to the signal ratio;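 also: cells stimulated with 0.4 nM T3 agonist during compound exposure; % is scaled to controls: 0 for no effect and ±100 for the full control effect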). Particulars: TR-UAS-bla HEK293, beta-lactamase ratio, antagonist mode, 18 h. The procedure, abridged:
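TR-UAS-bla GripTite HEK293 cells in 2% charcoal/dextran FBS medium; compounds 0.59 nM to 92 uM with T3 at 0.4nM final, 18 h at 37 C. Beta-lactamase read by CCF4 fluorescence (460/530 nm); Hill fits gave IC50 and efficacy.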

Assay [8] can be described thus: qHTS assay for small molecule activators of the nuclear factor-kappa B (NF-kB) signaling pathway (AID 651749; active = well fitted activation curve with a large enough effect in the signal ratio; the % refers to the signal ratio; also: % of control where 0% means no effect). Particulars: NF-kB-bla ME-180 cells, beta-lactamase FRET ratio, 16 h; stronger effect = higher value. The procedure, abridged:
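NF-kB-bla ME-180 cells, 2,000/well; 23 nL compound or DMSO pinned; 16 hr, 37C/5% CO2; beta-lactamase FRET read-out.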

Assay [9] is described as follows: qHTS assay for small molecule disruptors of the mitochondrial membrane potential - 5 hr assay (AID 651755). Also: % is scaled to controls: 0 for no effect and ±100 for the full control effect; nearly all actives have a fitted effect of over 40% in size. The procedure, abridged:
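Read-out: ratiometric Mito-MPS fluorescence, green monomer (ex 490/em 535) vs red mitochondrial aggregate (ex 540/em 590). HepG2 cells treated 5 hr at 37C before 30 min dye loading.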

For assay [10], the target named is Tumor necrosis factor (Homo sapiens) (UniProt P01375). Put plainly: qHTS assay to identify small molecules that stimulate Tumor Necrosis Factor-alpha (TNF-alpha) secretion (AID 651757; active = well fitted curve in the direction sought with a large enough effect in the signal ratio; the % refers to the signal ratio; also: 0% is about no effect). In a few lines: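 THP-1 cells, 3000/well; compound 17 hrs, 37 C; add cryptate/XL665 anti-TNF-alpha antibody pair; 3 hr RT; TR-FRET (HTRF) read of secreted TNF-alpha. Quantitative HTS format.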
Sequence of Tumor necrosis factor (Homo sapiens) (P01375 whole entry, looked up): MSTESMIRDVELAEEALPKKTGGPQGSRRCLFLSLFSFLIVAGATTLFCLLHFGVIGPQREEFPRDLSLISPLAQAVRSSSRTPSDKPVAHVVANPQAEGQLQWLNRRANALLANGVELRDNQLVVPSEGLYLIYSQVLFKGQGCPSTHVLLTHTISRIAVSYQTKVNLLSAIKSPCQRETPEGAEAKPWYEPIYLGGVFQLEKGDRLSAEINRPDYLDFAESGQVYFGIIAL

A short description of assay [11]: qHTS assay for environmental chemicals that activate the Aryl hydrocarbon Receptor (AhR) signaling pathway (AID 651777; active = well fitted curve in the direction sought with a large enough effect; an effect the other way counts as inactive or inconclusive; also: % of control where 0% means no effect; nearly all actives have a fitted effect of over 15% in size). Particulars: 1A2-DRE human hepatoma cells, luciferase, 24 h; activation: stronger effect = higher value. In a few lines: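 Following a 24 hr incubation with test chemicals at 37 C and 5% CO2, 1A2-DRE human hepatoma cells received One-Glo reagent; after 30 min at room temperature, luciferase output reflected CYP1A2 induction via AhR.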

Assay [12] is described as follows: qHTS assay for small molecule agonists of the antioxidant response element (ARE) signaling pathway measured by Nrf2-dependant transcriptional activity (AID 720636; active = well fitted curve in the direction sought with a large enough effect in the repeat runs; an effect the other way counts as inactive or inconclusive;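 also: HepG2 cells with an ARE-driven luciferase reporter; % of control where 0% means no effect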). In a few lines: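 ONE-Glo luminescence, read 30 min after reagent addition at room temperature, reflected ARE reporter activity in HepG2 cells that had been incubated with compound for 16 hr at 37 C in 1% dialyzed FBS.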

Assay [13] addresses Estrogen receptor (Homo sapiens) (UniProt P03372). The assay can be described thus: qHTS assay for small molecule antagonists of estrogen receptor alpha signaling (AID 588513; active = well fitted curve in the direction sought with a large enough effect in the signal ratio, with a control signal flat, not every such curve was filed as active; the % refers to the signal ratio; also: % is scaled to controls: 0 for no effect and ±100 for the full control effect). The procedure, abridged: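 ER-alpha-UAS-bla GripTite HEK 293 cells in 2% charcoal/dextran-treated FBS medium; compounds titrated (1:2, duplicate), then stimulated with 0.5 nM 17-beta-estradiol for 18 h at 37C. CCF4 beta-lactamase fluorescence; Hill-fit IC50 and efficacy.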

Assay [14] has as its target Bile acid receptor (Homo sapiens) (UniProt Q96RI1). The assay can be described thus: qHTS assay for small molecule agonists of farnesoid X receptor signaling (AID 588527).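 Also: 0% = vehicle basal and 100% = reference agonist.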 Particulars: HEK293T FXR-UAS-bla, beta-lactamase ratio, 16 h; stronger effect = higher value. The procedure, abridged: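 Agonist-mode beta-lactamase reporter in GeneBLAzer FXR-UAS-bla HEK293T cells, titration up to 92 uM, 16 h exposure at 37 C, CCF4 fluorescence. Response scaled to DMSO (0%) and 100 uM chenodeoxycholic acid (100%), then Hill-fitted for EC50 and efficacy.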

Assay [15] deals with Glucocorticoid receptor (Homo sapiens) (UniProt P04150). Put plainly: qHTS assay for small molecule agonists of glucocorticoid receptor signaling (AID 588532; active = well fitted curve in the direction sought with a large enough effect in the signal ratio, with a control signal flat; the % refers to the signal ratio;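 also: 100% = dexamethasone at 0.1 µM and 0% = DMSO only wells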). Particulars: HeLa MMTV-bla, beta-lactamase ratio, agonist, 18 h; stronger effect = higher value; percent of dexamethasone control, DMSO zero. In a few lines:
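MMTV-bla HeLa beta-lactamase reporter cells in 1% charcoal/dextran FBS medium, compounds up to 92 uM for 18 h at 37 C, CCF4 readout; normalized to 0.1 uM dexamethasone (100%), EC50 and efficacy from Hill fits.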

A short description of assay [16]: qHTS assay to identify small molecules that stimulate interleukin-8 (IL-8) secretion (AID 651758; active = well fitted activation curve with a large enough effect in the signal ratio; the % refers to the signal ratio; also: 0% is about no effect). The procedure, abridged: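 Compounds are added to THP-1 cells (2000 per well) and left 16 hrs at 37 C. A labeled anti-IL-8 antibody pair is then added, and IL-8 secretion is measured by time-resolved FRET after 1-3 hrs at room temperature.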
Assay [17] is described as follows: Cell Viability - NIH 3T3 (AID 541; active = well fitted curve in the direction sought with a large enough effect; an effect the other way counts as inactive or inconclusive;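 also: cells exposed to compound for 40 hours; plate controls were DMSO alone for no effect and tamoxifen positive control for full effect; nearly all actives have a fitted effect of over 25% in size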). Particulars: NIH 3T3 cell viability, qHTS; activity change, negative = cytotoxicity: at 92.2 µM (top of the series). In a few lines: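 qHTS format; 40 hr compound exposure, 37 °C; CellTiter-Glo luminescence (cellular ATP) read-out after 20 min at RT. Decrease in ATP = cytotoxicity; AC50 from standard Hill fit.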
For assay [18], the target named is Glucocorticoid receptor (Homo sapiens) (UniProt P04150). The assay can be described thus: qHTS assay for small molecule antagonists of glucocorticoid receptor signaling (AID 588533; active = well fitted inhibition curve with a large enough effect in the signal ratio, with a control signal flat, not every such curve was filed as active; the % refers to the signal ratio;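 also: cells stimulated with 2 nM dexamethasone as agonist; % is scaled to controls: 0 for no effect and ±100 for the full control effect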). The procedure, abridged: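 Antagonist-mode qHTS: compound titrations added to GRE-bla HeLa cells, then dexamethasone 2 nM final; 18 h, 37 C. CCF4 FRET fluorescence normalized to dexamethasone and DMSO; IC50 from Hill fit.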
Sequence of Glucocorticoid receptor (Homo sapiens) (P04150 whole entry, looked up): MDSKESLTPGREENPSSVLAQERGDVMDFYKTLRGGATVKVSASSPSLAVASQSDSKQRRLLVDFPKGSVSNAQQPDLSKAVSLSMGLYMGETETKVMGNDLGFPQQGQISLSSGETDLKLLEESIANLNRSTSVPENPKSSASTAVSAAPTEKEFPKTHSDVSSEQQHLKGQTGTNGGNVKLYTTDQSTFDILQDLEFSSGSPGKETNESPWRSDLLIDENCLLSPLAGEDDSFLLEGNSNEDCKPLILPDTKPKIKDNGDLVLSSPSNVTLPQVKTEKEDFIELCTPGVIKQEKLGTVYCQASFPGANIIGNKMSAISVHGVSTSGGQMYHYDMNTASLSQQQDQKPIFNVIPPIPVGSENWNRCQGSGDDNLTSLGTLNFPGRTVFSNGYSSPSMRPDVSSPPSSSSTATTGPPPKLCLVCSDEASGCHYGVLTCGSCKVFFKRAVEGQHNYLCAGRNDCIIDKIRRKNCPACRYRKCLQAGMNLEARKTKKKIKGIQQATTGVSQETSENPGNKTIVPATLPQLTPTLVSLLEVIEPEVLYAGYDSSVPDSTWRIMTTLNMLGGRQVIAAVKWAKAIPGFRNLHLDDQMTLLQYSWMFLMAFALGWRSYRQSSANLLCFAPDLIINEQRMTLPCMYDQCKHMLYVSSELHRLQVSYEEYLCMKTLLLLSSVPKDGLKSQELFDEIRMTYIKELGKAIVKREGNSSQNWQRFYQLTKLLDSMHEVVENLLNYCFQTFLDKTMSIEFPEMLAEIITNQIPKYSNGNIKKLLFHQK

Assay [19] addresses Nuclear receptor ROR-gamma (Homo sapiens) (UniProt P51449). Put plainly: qHTS assay for small molecule antagonists of the retinoid-related orphan receptor gamma (ROR-gamma) signaling pathway (AID 651802; active = well fitted curve in the direction sought with a large enough effect; an effect the other way counts as inactive or inconclusive;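 also: CHO cells with doxycycline-induced ROR-gamma expression; luciferase reporter luminescence driven by ROR response element; % is scaled to controls: 0 for no effect and ±100 for the full control effect; nearly all actives have a fitted effect of over 60% in size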). In a few lines:
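Luciferase read-out: ONE-Glo luminescence after 30 min at room temperature, following 16hr doxycycline induction at 37C, 5% CO2 of CHO cells with TET-inducible ROR and RORE-LUC reporter; decreased luminescence = reduced reporter activity.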

For assay [20], the target named is Thyroid hormone receptor beta (Homo sapiens) (UniProt P10828). The assay can be described thus: qHTS assay for small molecule agonists of thyroid hormone receptor beta signaling (AID 588545).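 Also: 0% = DMSO only and 100% = 10 nM T3.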 The procedure, abridged: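 Efficacy and EC50 values derive from Hill fits of qHTS titration data, normalized to 10 nM T3 and DMSO-only wells. HEK 293 reporter cells were stimulated for 18 hrs at 37 C, with beta-lactamase activity measured by CCF4 fluorescence.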
Sequence of Thyroid hormone receptor beta (Homo sapiens) (P10828 whole entry, looked up): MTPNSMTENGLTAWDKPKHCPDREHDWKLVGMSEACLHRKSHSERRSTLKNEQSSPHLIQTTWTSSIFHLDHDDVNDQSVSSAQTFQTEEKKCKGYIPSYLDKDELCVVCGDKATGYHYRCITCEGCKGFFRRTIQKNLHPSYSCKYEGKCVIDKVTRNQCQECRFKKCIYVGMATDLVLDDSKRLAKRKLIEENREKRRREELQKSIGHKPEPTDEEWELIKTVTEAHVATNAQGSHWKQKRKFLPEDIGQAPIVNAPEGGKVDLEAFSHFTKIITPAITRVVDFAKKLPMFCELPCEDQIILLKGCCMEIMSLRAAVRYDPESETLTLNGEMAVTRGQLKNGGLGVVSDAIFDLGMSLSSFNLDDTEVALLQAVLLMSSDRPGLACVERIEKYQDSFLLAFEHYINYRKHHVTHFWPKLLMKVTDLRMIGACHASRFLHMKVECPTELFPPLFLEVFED

Sequence of Peroxisome proliferator-activated receptor delta (Homo sapiens) (Q03181 whole entry, looked up): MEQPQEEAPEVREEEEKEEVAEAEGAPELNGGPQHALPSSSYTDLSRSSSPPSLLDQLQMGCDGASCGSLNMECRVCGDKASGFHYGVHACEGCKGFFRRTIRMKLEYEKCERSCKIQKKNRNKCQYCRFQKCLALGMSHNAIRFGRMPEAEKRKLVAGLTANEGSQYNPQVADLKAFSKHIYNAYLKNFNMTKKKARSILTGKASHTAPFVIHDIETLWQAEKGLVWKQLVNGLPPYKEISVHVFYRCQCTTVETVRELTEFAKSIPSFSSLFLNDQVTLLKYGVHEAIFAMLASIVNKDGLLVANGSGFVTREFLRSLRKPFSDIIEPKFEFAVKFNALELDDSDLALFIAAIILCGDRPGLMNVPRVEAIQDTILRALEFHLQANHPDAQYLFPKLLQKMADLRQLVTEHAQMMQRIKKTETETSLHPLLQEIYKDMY
Sequence of Peroxisome proliferator-activated receptor gamma (Homo sapiens) (P37231 whole entry, looked up): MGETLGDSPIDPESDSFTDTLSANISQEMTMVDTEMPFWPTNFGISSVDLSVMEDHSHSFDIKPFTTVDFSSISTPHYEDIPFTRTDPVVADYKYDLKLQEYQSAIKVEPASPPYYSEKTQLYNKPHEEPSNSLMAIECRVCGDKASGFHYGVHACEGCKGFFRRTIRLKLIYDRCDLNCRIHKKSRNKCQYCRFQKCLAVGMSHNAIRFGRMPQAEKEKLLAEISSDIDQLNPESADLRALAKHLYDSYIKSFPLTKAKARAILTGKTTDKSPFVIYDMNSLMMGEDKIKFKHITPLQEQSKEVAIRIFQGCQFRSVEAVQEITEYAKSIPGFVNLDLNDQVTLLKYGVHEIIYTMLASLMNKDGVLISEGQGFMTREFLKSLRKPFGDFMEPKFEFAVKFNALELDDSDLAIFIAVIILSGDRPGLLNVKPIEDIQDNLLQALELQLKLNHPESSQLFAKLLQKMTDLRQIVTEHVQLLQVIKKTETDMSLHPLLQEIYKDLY
Sequence of Vitamin D3 receptor (Homo sapiens) (P11473 whole entry, looked up): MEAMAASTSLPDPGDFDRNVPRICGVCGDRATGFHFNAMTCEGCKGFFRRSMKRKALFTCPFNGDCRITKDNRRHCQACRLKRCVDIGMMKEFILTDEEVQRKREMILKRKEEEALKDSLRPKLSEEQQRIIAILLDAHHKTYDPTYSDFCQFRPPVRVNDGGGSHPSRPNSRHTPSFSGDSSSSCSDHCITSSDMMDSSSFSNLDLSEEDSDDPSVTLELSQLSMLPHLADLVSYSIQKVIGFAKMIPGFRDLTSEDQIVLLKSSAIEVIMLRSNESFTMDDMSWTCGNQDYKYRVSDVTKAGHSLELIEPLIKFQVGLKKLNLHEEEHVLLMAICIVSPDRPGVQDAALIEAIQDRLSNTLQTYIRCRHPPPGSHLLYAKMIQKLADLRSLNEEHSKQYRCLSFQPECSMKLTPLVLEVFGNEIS
Sequence of Bile acid receptor (Homo sapiens) (Q96RI1 whole entry, looked up): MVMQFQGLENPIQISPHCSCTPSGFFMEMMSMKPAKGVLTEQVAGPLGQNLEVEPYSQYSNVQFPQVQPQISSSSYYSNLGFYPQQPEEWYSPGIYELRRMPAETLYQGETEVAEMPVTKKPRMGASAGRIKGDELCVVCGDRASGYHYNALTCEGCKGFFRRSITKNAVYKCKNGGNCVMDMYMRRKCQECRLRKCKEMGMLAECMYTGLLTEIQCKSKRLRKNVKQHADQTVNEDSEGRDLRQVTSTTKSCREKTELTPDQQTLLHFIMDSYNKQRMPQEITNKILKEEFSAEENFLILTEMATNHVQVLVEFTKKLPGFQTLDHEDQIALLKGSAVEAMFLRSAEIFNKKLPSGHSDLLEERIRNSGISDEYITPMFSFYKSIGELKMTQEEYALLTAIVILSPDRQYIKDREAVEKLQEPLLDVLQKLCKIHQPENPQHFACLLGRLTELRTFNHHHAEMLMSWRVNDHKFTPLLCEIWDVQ
Sequence of Estrogen receptor (Homo sapiens) (P03372 whole entry, looked up): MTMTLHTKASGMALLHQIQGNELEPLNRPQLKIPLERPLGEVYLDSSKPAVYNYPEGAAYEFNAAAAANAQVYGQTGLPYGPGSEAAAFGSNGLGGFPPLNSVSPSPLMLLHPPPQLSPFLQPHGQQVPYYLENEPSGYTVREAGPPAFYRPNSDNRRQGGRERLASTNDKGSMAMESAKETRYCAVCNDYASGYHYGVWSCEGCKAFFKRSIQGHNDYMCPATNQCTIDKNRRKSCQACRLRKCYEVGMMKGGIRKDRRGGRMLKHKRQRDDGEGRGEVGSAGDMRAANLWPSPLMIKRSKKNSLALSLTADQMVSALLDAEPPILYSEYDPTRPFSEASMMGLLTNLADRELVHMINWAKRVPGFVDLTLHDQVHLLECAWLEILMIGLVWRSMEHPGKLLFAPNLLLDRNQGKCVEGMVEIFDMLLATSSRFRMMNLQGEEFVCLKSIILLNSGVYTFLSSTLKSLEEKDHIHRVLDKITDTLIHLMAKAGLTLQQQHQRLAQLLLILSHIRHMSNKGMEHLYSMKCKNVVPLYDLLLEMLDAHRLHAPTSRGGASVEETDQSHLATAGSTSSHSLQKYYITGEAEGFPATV
Sequence of Nuclear receptor ROR-gamma (Homo sapiens) (P51449 whole entry, looked up): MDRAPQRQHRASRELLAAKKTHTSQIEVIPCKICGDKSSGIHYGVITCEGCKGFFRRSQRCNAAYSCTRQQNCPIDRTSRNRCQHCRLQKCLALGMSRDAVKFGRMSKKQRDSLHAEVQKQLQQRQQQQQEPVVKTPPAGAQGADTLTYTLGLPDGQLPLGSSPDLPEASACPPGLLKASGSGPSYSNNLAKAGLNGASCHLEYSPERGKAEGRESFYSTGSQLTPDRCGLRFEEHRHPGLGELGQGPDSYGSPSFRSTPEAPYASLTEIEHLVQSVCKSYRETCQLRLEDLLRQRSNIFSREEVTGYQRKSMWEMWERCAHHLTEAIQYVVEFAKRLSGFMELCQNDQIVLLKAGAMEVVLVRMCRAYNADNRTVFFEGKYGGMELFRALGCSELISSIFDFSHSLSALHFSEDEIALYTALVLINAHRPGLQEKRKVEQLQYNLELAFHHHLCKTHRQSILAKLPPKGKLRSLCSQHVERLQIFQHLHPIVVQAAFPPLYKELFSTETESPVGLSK

With `CC(C)(Cl)Cl`, the compound was classed as inactive in [1], in [3], in [4], in assay [6] and in assay [10]. Moreover, in assay [2], the max response is -19.4%. In addition, the Potency entry in assay [5], in assay [9] and in assay [12] was “inactive” in each case. Moreover, the activity change % (negative = inhibition) in assay [7] is -3.24% (inactive). The activation in [8] was 0.397% (inactive); in [11], 0.894% (inactive).

Take `CNC(=O)O/N=C/C(C)(C)S(C)=O` (configuration not stated): the Potency entry in assay [13], in [5], in assay [9], in assay [16] and in assay [12] was “inactive” throughout. Moreover, the activation was -0.355% (inactive) and 3.36% (inactive) in [14]; 15.3% (inactive) and 5.05% (inactive) in assay [15]; -0.721% (inactive) and -0.0233% (inactive) in assay [8]. Further, the outcome in assay [1], in assay [6] and in assay [10] was inactive. Moreover, the max response in [2] was 8.11% and 9.71%. Further, in assay [7], the activity change % (negative = inhibition) is 6.05% (inactive) and 1.68% (inactive).

Consider `CN(C)C(=O)Cl`, for which the Potency result in [17], in assay [13], in assay [5], in [9], in [16] and in assay [19] was “inactive” in each case. The activation in [15] was 12.7% (inactive); in [8], -0.0384% (inactive). Besides, the compound was classed as inactive in [18], in assay [1], in [4] and in assay [10]. Further, in [2], the max response was -22.3%. Further, in assay [7], the activity change % (negative = inhibition) is -23.4% (inactive).

As to `CCCN(CCC)c1c([N+](=O)[O-])cc(C(F)(F)F)cc1[N+](=O)[O-]`, the Potency result in assay [17], in assay [13], in assay [5], in assay [20], in [9] and in assay [19] was “inactive” each time. Moreover, the Potency result in [12] was “inactive”. The activation in [14] was 1.13% (inactive); in assay [8], -3.66% (inactive) and -3.44% (inactive); in assay [11], 0.344% (inactive) and 0.563% (inactive). The compound was classed as inactive in assay [1], in [3], in assay [6] and in assay [10]. The max response in assay [2] came out at 0.867%. The activity change % (negative = inhibition) in [7] is 9.18% (inactive) and -4.26% (inactive).

Turning to `Nc1ccccc1-c1ccccc1`, the Potency result in [13], in assay [20], in assay [19] and in assay [12] was “inactive” in each case. Further, the figures for the activation in assay [15], in assay [8] and in [11] were -2.58% (inactive), -2.55% (inactive) and -0.114% (inactive), respectively. For the same compound, the outcome in [18], in assay [1], in assay [4] and in assay [6] was inactive.

Take `O=[N+]([O-])c1ccccc1-c1ccccc1`: the Potency result in assay [17], in assay [13], in assay [20], in [9], in assay [19] and in assay [12] was “inactive” in each case. The outcome in assay [4] and in assay [10] was inactive. Also, the activity change % (negative = inhibition) in [7] was -0.648% (inactive).

In the case of `COC(=O)c1ccccc1N`, the activation in [15] is -6.23% (inactive); in assay [8] it was -0.425% (inactive); in assay [11], 1.96% (inactive). Moreover, the call in assay [1], in assay [4], in assay [6] and in assay [10] was inactive. For the same compound, the max response in [2] was -46.7%. Moreover, the Potency entry in assay [5], in assay [20], in assay [19] and in [12] was “inactive” throughout. In [7], the activity change % (negative = inhibition) was -1.98% (inactive).

As for `Cc1cc(-c2cc(C)c(N)c(C)c2)cc(C)c1N`, the Potency entry in [17], in [13], in [20], in assay [9] and in [12] was “inactive” throughout. For the same compound, the activation in assay [15] is -0.885% (inactive); in assay [8], 0.737% (inactive). The result in assay [1], in [4] and in assay [6] was inactive. Further, the max response in assay [2] is 7.84%. In addition, the activity change % (negative = inhibition) in [7] is 5.74% (inactive).

In the case of `Oc1cc(Cl)cc(Cl)c1`, the Potency entry in assay [17], in assay [13], in [5], in [16] and in assay [19] was “inactive” each time. The activation in assay [15] is 6.41% (inactive); in [8], 0.715% (inactive). Moreover, the compound was called inactive in [18], in assay [1], in assay [4] and in [6]. In addition, the activity change % (negative = inhibition) in [7] is 11.4% (inactive).
